Source: PubChem BioAssay AID1259343 (VanderVen Lab, College of Veterinary Medicine, Cornell …, 2017)
Out of some 6,200 compounds screened, about 2,900 (47%) were called active. Rule as the data show it: active = inhibition above about 50%; inactive = the rest. The set was probably picked from earlier hits. The list shows a part of the results.

Assay: Mycobacterium tuberculosis growth inhibition, primary screen (AID 1259343)
Conditions: inhibition: at 10 µM, active compounds read high; outcome: 10 uM

Structure (SMILES) | inhibition
BrC12CC3CC(C1)CC(c1nnc(-c4ccco4)o1)(C3)C2 | 23.4% (inactive)
COC(=O)c1sccc1NC(=O)C=Cc1cccs1 | 81.4% (active)
Clc1cccc(CN2CCCC(Nc3ccccc3)C2)c1 (stereo not drawn) | 59.2% (active)
O=[N+]([O-])c1ccc(C(O)CNC(=S)NCc2ccc3c(c2)OCO3)cc1 (stereo not drawn) | 89.8% (active)
O=C(Cc1c[nH]c2cccc(Br)c12)OCC1CC1 | -40.3% (inactive)
COc1ccc(NC(=O)N2CCCC(C(=O)c3sccc3C)C2)cc1OC (stereo not drawn) | 23.7% (inactive)
O=C(CSc1nnc(SCC(=O)c2cccs2)s1)c1cccs1 | 96.8% (active)
O=C(O)c1c[nH]c2c(Cl)c(Cl)ccc2c1=O | 81.6% (active)
CCNC(=S)NN=C(C)c1ccc(Cl)s1 | -2.97% (inactive)
COc1ccc(OCCCCOc2ccccc2F)cc1 | 57.2% (active)
O=S(=O)(Nc1cccc(C2OCC(COc3ccc(Cl)cc3)O2)c1)c1ccccc1 (stereo not drawn) | -0.13% (inactive)
Cc1cccc(-c2nc(C)c(Cc3ccccc3)c(N3CCNCC3)n2)c1 | 101% (active)
CN(Cc1ccccc1)c1cccc(-n2ccnc2)n1 | 3.53% (inactive)
Cc1cc(C)n2c(NCc3ccccc3)c(-c3ccc(Cl)cc3)nc2c1 | 51.4% (active)
CN(Cc1ccccc1)C(=O)NCCc1ccc2c(c1)CCO2 | 66.7% (active)
O=C(Cc1cccs1)Nc1ncc(Cc2ccc(F)c(F)c2)s1 | 44.8% (inactive)
COc1ccc(-c2c(C)nn3c(NCCc4ccccc4)cc(C)nc23)cc1OC | 65.5% (active)
O=S(=O)(Oc1ccc2oc3ccccc3c2c1)c1ccc2c(c1)OCCO2 | 31.3% (inactive)
Cc1cc2cc(CNC(=S)Nc3ccccc3)ccc2n1C | 49.3% (inactive)
Cc1ccc(OCc2cc(C(=O)N(C)CCc3ccccc3)no2)cc1C | 93.7% (active)
FC(F)Oc1ccc(NC(=S)Nc2ccc3c(c2)OCCO3)cc1 | 85.3% (active)
COc1ccc(NC(=O)c2sc(=O)n(Cc3ccc(C)cc3)c2C)cc1OC | 41.4% (inactive)
Cc1ccc(C=NNC(=O)NC2CCCCC2)o1 | -14.7% (inactive)
N#Cc1nc(-c2ccc(COc3ccc(Cl)cc3)o2)oc1NCC1CCCO1 (stereo not drawn) | 46.9% (inactive)
Cc1ccc(C)c2sc(OC3CCN(S(=O)(=O)c4cccnc4)CC3)nc12 | 31.8% (inactive)
Nn1ccc2nc3ccn(CCC4=CCCCC4)c(=O)c3cc2c1=O | 85.4% (active)

Structure (SMILES) | inhibition
FC(F)(F)c1cccc(N2CCC(N=Cc3ccccc3C(F)(F)F)=N2)c1 | 50.2% (active)
Cc1cnc(C)c(Nc2nc(C(N)Cc3ccc(Cl)cc3)cs2)n1 (stereo not drawn) | 78.6% (active)
c1ccc(Cn2nnc3c(SCc4cccnc4)ncnc32)cc1 | -31.8% (inactive)
O=C(NCCOc1ccc(C(F)(F)F)cc1)C1CSc2ccccc2O1 (stereo not drawn) | 77.1% (active)
Cc1ccc(-c2csc(NC(=O)c3c(C)noc3C)n2)s1 | 24.1% (inactive)
CCCC(CCC)C(=O)Nc1cc(-c2cccs2)nn1-c1nc(C)cc(=O)[nH]1 | 99% (active)
Cc1ccn2c(=O)nc(SCc3cccc(C(F)(F)F)c3)nc2c1 | 2.92% (inactive)
CC(C)(C)c1cc(=O)n2[nH]cc(-c3ccc(Cl)cc3)c2n1 | 32.1% (inactive)
CC(NC(=O)C1=NNC(=O)CC1)C1CC2CCC1C2 (stereo not drawn) | 27.1% (inactive)
CCOC(=O)CNC(=O)CSc1ncnc2c1nnn2Cc1ccccc1 | -26.6% (inactive)
Cc1ccc(-n2nc(C(=O)c3ccc(Cl)cc3)c(N)c(C#N)c2=O)cc1 | 94.6% (active)
CCOc1cccc(OCCCOc2ccccc2C(C)=O)c1 | 92.5% (active)
O=C(O)COc1c(I)cc(Cl)c2cccnc12 | 94.3% (active)
CCOc1ccc(OCCCOc2ccc(Cl)cc2)cc1 | inactive
c1csc(-c2nnc(CON=C3c4ccccc4-c4ccccc43)o2)c1 | 26.7% (inactive)
O=c1oc2ccccc2cc1S(=O)(=O)c1ccc(Cl)cc1 | -58.5% (inactive)
O=C(Nc1ccc(Cl)c(Cl)c1)N(Cc1ccc(O)cc1)C1CC1 | 27.8% (inactive)
O=C(NCCc1cccs1)C(=O)NCc1cccc(F)c1 | 45.4% (inactive)
CC(C)(C)c1ccc(C(O)c2ncc(-c3ccccc3)[nH]2)cc1 (stereo not drawn) | 13.8% (inactive)
COc1ccc(-c2csc(NC3CCCC3)n2)c(OC)c1 | 16.6% (inactive)
CC(C(=O)Nc1cccc(Cl)c1)N(C)Cc1cccs1 (stereo not drawn) | 5% (inactive)
O=C(Cc1cc(-c2cc3ccccc3o2)on1)NCCCc1ccccc1 | 93.4% (active)
O=C(NCc1ccccc1)c1ccc(C(F)(F)F)cc1 | 20.5% (inactive)
CC(=NNC(=S)NC(C)C)c1ccc(C(C)(C)C)cc1 | 5.89% (inactive)
Cc1cccc(C2Oc3ccccc3C3CC(c4ccc5c(c4)OCCO5)=NN32)c1 (stereo not drawn) | -14.9% (inactive)
O=C(COc1ccc(F)cc1Br)NCCOc1ccc(Cl)cc1 | 77.7% (active)

Structure (SMILES) | inhibition
Cc1c2cnnc(Sc3ccc(Cl)cc3)c2c(C)n1C | 64% (active)
NC(COCc1ccccc1)c1csc(Nc2cc(Oc3ccccc3)ncn2)n1 (stereo not drawn) | 76.8% (active)
COc1ccc(Cl)cc1C(=O)Nc1cc(C)nn1-c1nc2c(c(=O)[nH]1)CCC2 | 95.5% (active)
Cc1cccc(Nc2cc(N3CCN(CCCOc4ccccc4)CC3)ncn2)c1 | 50.3% (active)
FC(F)(F)c1nnc(N2CCN(c3ccc(Cl)cc3)CC2)s1 | 18.9% (inactive)
CNC(=O)COc1ccc(Oc2ccc(C)cc2)cc1 | 25.8% (inactive)
O=C(NCC1CCCCO1)c1coc(COc2cccc(C(F)(F)F)c2)n1 (stereo not drawn) | 0.47% (inactive)
COc1ncc(C(=O)N2CCCC(COc3cccc(F)c3)C2)cn1 (stereo not drawn) | 36.7% (inactive)
Nc1c(C(=O)c2ccc(Br)s2)oc2ccccc12 | 43.5% (inactive)
O=S(=O)(Nc1nc2ccccc2s1)c1ccccc1 | 57.6% (active)
COc1cc(NC(=O)C(C)Oc2ccc(F)c(F)c2)cc(OC)c1 (stereo not drawn) | 34.5% (inactive)
COC(=O)C1=C(C(=O)OC)C2=S(SC(c3ccc(OC)cc3)=C2)S1 (stereo not drawn) | 7.91% (inactive)
COc1cccc(OCCN2CCN(c3ncnc4c3cnn4-c3ccccc3)CC2)c1 | 64% (active)
CN(C)c1ccc(C=NNc2ccc(F)cc2F)cc1 | 14.3% (inactive)
COc1cccc(OC)c1OCCOc1ccc(Br)cc1Cl | 82% (active)
COc1cc(C(=O)Nc2cc(Cl)ccc2N2CCSCC2)ccc1C | 12.9% (inactive)
COCc1cc(C)nc(N/N=C\c2ccccc2[N+](=O)[O-])c1C#N | -18.7% (inactive)
CC(=O)Oc1ccc2c(=O)c(Oc3ccc(F)cc3)c(C(F)(F)F)oc2c1 | 18.9% (inactive)
O=C(CCC1CCCC1)N1CCc2ccc(O)cc2CC1 | 92.6% (active)
Cc1nc(CNS(=O)(=O)c2c(C)c(C)c(C)c(C)c2C)cs1 | 6.48% (inactive)
CCC(C)(C)C1CCc2sc3ncnc(NCCN4CCOCC4)c3c2C1 (stereo not drawn) | 85% (active)
CCOC(=O)c1nnc2n(c1=O)CCN2c1ccc(OC)cc1 | 31.9% (inactive)
Cc1cccc(-c2nc3c(NCc4cccc(N(C)C)c4)nccc3[nH]2)c1 | 76.8% (active)
N#Cc1nc(-c2ccc(Cl)cc2)oc1NC1CC1 | 26.7% (inactive)
Cc1ccc(C(=O)OCc2cc(C)on2)c(O)c1 | -29.5% (inactive)
CC1CCc2c(nc3sc4c(c3c2N)CCCC4)C1 (stereo not drawn) | 32.6% (inactive)

Structure (SMILES) | inhibition
CCN(CC)P(=S)(C=C1N(C)c2ccccc2C1(C)C)CC (stereo not drawn) | 87.2% (active)
Cc1nnc(NCCC23CC4CC(CC(C4)C2)C3)c(C#N)c1C | 50.3% (active)
CC1=NN(C(=O)c2ccccc2)C(C)(NN(C)c2ccccc2)C1 (stereo not drawn) | 75.7% (active)
COc1ccc(-n2cc(-c3ccccc3)c3c(NCC(OC)OC)ncnc32)cc1 | 19.7% (inactive)
Clc1ccc(-c2nc(NCCN3CCOCC3)c3ccc(Cl)cc3n2)cc1 | 47.7% (inactive)
COc1c(F)cc(NS(=O)(=O)N(C)Cc2ccccc2)cc1F | 31.6% (inactive)
CN1CCN(C(c2ccc(Cl)cc2)c2cc(Cl)c3cccnc3c2O)CC1 (stereo not drawn) | 90.6% (active)
c1ccc(NC2CCCN(Cc3ccc4nsnc4c3)C2)cc1 (stereo not drawn) | 65.6% (active)
Cc1ccc(OCc2cc(C(=O)NCCc3ccc(C(F)(F)F)cc3)no2)cn1 | 68.3% (active)
Cc1ccc(NC(=O)c2ccc([N+](=O)[O-])s2)cc1 | 78.9% (active)
O=c1c(Sc2ccc(Cl)cc2)c(O)c2c(n1-c1ccccc1)CCCC2 | 40.5% (inactive)
O=C1c2cccc(O)c2CCN1Cc1ccc(Br)cc1 | 19.3% (inactive)
O=C(CCC(F)(F)F)N1CCCC(CCc2ccc(F)cc2F)C1 (stereo not drawn) | 66% (active)
S=C(Nc1ccccn1)NC1CC2CCC1C2 (stereo not drawn) | 97.7% (active)
CCC1CCc2c(sc3nc[nH]c(=O)c23)C1 (stereo not drawn) | 51.2% (active)
CN(CCC(O)c1ccccc1)C(=O)c1cc(COc2cccc3cnccc23)on1 (stereo not drawn) | 48.2% (inactive)
CCCCCCCCON1C(=O)C2C3C=CC(O3)C2C1=O (stereo not drawn) | 8.42% (inactive)
CCn1cc(CNC(=O)CCc2nnc(CCC3CCCCC3)o2)cn1 | 76.4% (active)
CC(C)c1noc(-c2ccc(NC(=O)N3CCCC3)cc2)n1 | 73.4% (active)
CCCCNC(=S)NN=Cc1ccc(C)o1 | 81.2% (active)
CCCCc1ccc(NC(=O)CSc2nc3nc(C)cc(C)n3n2)cc1 | -36.7% (inactive)
C(=Nn1c(-c2ccccc2)csc1=NC1CCCCC1)c1ccccn1 | -31.1% (inactive)
c1cc(-c2ccc3c(c2)CCO3)ccc1CNC1CCCC1 | 75% (active)
O=C(NC1(c2ccccc2)CC1)c1cc(COc2cccc(C(F)(F)F)c2)on1 | 88.1% (active)
COc1ccc(-n2nnc3c(SCC(N)=O)ncnc32)cc1 | 14.3% (inactive)
